± gives the uncertainty stated by the source.
test system: Candida albicans SNY425 biofilm; assay: biofilm OD600 with compound plus antifungal (OD600 (absorbance)); higher = more biofilm remaining; settings: assay detail: disruption of 24-h mature biofilm (compound + antifungal for a second 24 h)

| Compound | biofilm OD600 |
| --- | --- |
| NCCc1ccc(S(=O)(=O)F)cc1 + C[C@@H]1[C@H](O)[C@@H](C)/C=C/C=C/C=C/C=C/C=C/C=C/C=C/[C@H](O[C@@H]2O[C@H](C)[C@@H](O)[C@H](N)[C@@H]2O)C[C@@H]2O[C@](O)(C[C@@H](O)C[C@@H](O)[C@H](O)CC[C@@H](O)C[C@@H](O)CC(=O)O[C@H]1C)C[C@H](O)[C@H]2C(=O)O [amphotericin B] (first compound 4 µM) | 0.303 ± 0.0047 |
| CN1C(=O)[C@]23CC4=CC=C[C@H](O)[C@H]4N2C(=O)[C@@]1(CO)SS3 [Gliotoxin] + C[C@@H]1[C@H](O)[C@@H](C)/C=C/C=C/C=C/C=C/C=C/C=C/C=C/[C@H](O[C@@H]2O[C@H](C)[C@@H](O)[C@H](N)[C@@H]2O)C[C@@H]2O[C@](O)(C[C@@H](O)C[C@@H](O)[C@H](O)CC[C@@H](O)C[C@@H](O)CC(=O)O[C@H]1C)C[C@H](O)[C@H]2C(=O)O [amphotericin B] (first compound 1 µM) | 0.226 ± 0.0062 |
| NCCc1ccc(S(=O)(=O)F)cc1 + CC[C@H](C)C[C@H](C)CCCCCCCCC(=O)N[C@H]1C[C@@H](O)[C@@H](NCCN)NC(=O)[C@@H]2[C@@H](O)CCN2C(=O)[C@H]([C@H](O)CCN)NC(=O)[C@H]([C@H](O)[C@@H](O)c2ccc(O)cc2)NC(=O)[C@@H]2C[C@@H](O)CN2C(=O)[C@H]([C@@H](C)O)NC1=O [caspofungin] (first compound 4 µM) | 0.29 ± 0.0053 |
| CN1C(=O)[C@]23CC4=CC=C[C@H](O)[C@H]4N2C(=O)[C@@]1(CO)SS3 [Gliotoxin] + OC(Cn1cncn1)(Cn1cncn1)c1ccc(F)cc1F [fluconazole] (first compound 1 µM) | 0.211 ± 0.0079 |
| CN1C(=O)[C@]23CC4=CC=C[C@H](O)[C@H]4N2C(=O)[C@@]1(CO)SS3 [Gliotoxin] + CC[C@H](C)C[C@H](C)CCCCCCCCC(=O)N[C@H]1C[C@@H](O)[C@@H](NCCN)NC(=O)[C@@H]2[C@@H](O)CCN2C(=O)[C@H]([C@H](O)CCN)NC(=O)[C@H]([C@H](O)[C@@H](O)c2ccc(O)cc2)NC(=O)[C@@H]2C[C@@H](O)CN2C(=O)[C@H]([C@@H](C)O)NC1=O [caspofungin] (first compound 1 µM) | 0.217 ± 0.0081 |
| NCCc1ccc(S(=O)(=O)F)cc1 + OC(Cn1cncn1)(Cn1cncn1)c1ccc(F)cc1F [fluconazole] (first compound 4 µM) | 0.278 ± 0.0089 |

same assay, conditions: assay detail: sustained inhibition (compound + antifungal during 90-min adherence and 24-h growth)

| Compound | biofilm OD600 |
| --- | --- |
| NCCc1ccc(S(=O)(=O)F)cc1 + C[C@@H]1[C@H](O)[C@@H](C)/C=C/C=C/C=C/C=C/C=C/C=C/C=C/[C@H](O[C@@H]2O[C@H](C)[C@@H](O)[C@H](N)[C@@H]2O)C[C@@H]2O[C@](O)(C[C@@H](O)C[C@@H](O)[C@H](O)CC[C@@H](O)C[C@@H](O)CC(=O)O[C@H]1C)C[C@H](O)[C@H]2C(=O)O [amphotericin B] (first compound 4 µM) | 0.184 ± 0.011 |
| CN1C(=O)[C@]23CC4=CC=C[C@H](O)[C@H]4N2C(=O)[C@@]1(CO)SS3 [Gliotoxin] + C[C@@H]1[C@H](O)[C@@H](C)/C=C/C=C/C=C/C=C/C=C/C=C/C=C/[C@H](O[C@@H]2O[C@H](C)[C@@H](O)[C@H](N)[C@@H]2O)C[C@@H]2O[C@](O)(C[C@@H](O)C[C@@H](O)[C@H](O)CC[C@@H](O)C[C@@H](O)CC(=O)O[C@H]1C)C[C@H](O)[C@H]2C(=O)O [amphotericin B] (first compound 1 µM) | 0.0908 ± 0.0077 |
| NCCc1ccc(S(=O)(=O)F)cc1 + CC[C@H](C)C[C@H](C)CCCCCCCCC(=O)N[C@H]1C[C@@H](O)[C@@H](NCCN)NC(=O)[C@@H]2[C@@H](O)CCN2C(=O)[C@H]([C@H](O)CCN)NC(=O)[C@H]([C@H](O)[C@@H](O)c2ccc(O)cc2)NC(=O)[C@@H]2C[C@@H](O)CN2C(=O)[C@H]([C@@H](C)O)NC1=O [caspofungin] (first compound 4 µM) | 0.172 ± 0.0053 |
| CN1C(=O)[C@]23CC4=CC=C[C@H](O)[C@H]4N2C(=O)[C@@]1(CO)SS3 [Gliotoxin] + OC(Cn1cncn1)(Cn1cncn1)c1ccc(F)cc1F [fluconazole] (first compound 1 µM) | 0.0782 ± 0.0052 |
| CN1C(=O)[C@]23CC4=CC=C[C@H](O)[C@H]4N2C(=O)[C@@]1(CO)SS3 [Gliotoxin] + CC[C@H](C)C[C@H](C)CCCCCCCCC(=O)N[C@H]1C[C@@H](O)[C@@H](NCCN)NC(=O)[C@@H]2[C@@H](O)CCN2C(=O)[C@H]([C@H](O)CCN)NC(=O)[C@H]([C@H](O)[C@@H](O)c2ccc(O)cc2)NC(=O)[C@@H]2C[C@@H](O)CN2C(=O)[C@H]([C@@H](C)O)NC1=O [caspofungin] (first compound 1 µM) | 0.0858 ± 0.0052 |
| NCCc1ccc(S(=O)(=O)F)cc1 + OC(Cn1cncn1)(Cn1cncn1)c1ccc(F)cc1F [fluconazole] (first compound 4 µM) | 0.109 ± 0.0077 |
